# Screening data (PubChem)
# DT40 TDP1 no CPT – qHTS for Inhibitors of human tyrosyl-DNA phosphodiesterase 1 (TDP1): qHTS in cells in absence of CPT; DT40 Tdp1-/- hTDP1 cells, no CPT, ATP luminescence, 48 h; Potency, µM (series often up to 46.2 µM), for inactives: top-dose activity change, negative = growth inhibition, most hits filed as inhibitors; actives 15% (n = 420,000); further: potency means the concentration at half of the fitted maximal effect; nearly all actives have a fitted effect of over 55% in size
#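 Stably hTDP1-transfected Tdp1-null chicken DT40 cells were treated with library compounds minus camptothecin and grown for at least 48 hr at 37 °C, after which cellular ATP was quantified by luminescence.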
# ELG1 repair inh – inhibitors of ELG1-dependent DNA repair in HEK293T cells | HEK293T ELG1-luciferase reporter, luminescence, 16 h; DNA damage induced by 5-fluorouridine | actives 2.3% (n = 330,000) | Potency, µM (highest dose often 46.1 µM), inactives show top-dose activity change, negative = inhibition, usual class: inhibitors; further: potency means the concentration at half of the fitted maximal effect; nearly all actives have a fitted effect of over 55% in size
#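 Overnight (16 hr) co-exposure of 2,000 cells/well to 5-fluorouridine and compound at 37 °C preceded detection. Luciferase was quantified via ONE-Glo luminescence; loss of signal denotes inhibition.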
# TDP1 cell CPT – growth inhibition of DT40 Tdp1-/-;hTDP1 cells with camptothecin (screen for TDP1 inhibitors); chicken DT40 Tdp1-/-;hTDP1 cells + 20 nM CPT, ATP luminescence, 48 h; Potency, µM (top dose mostly 46.2 µM), without a hit: top-dose activity change, negative = growth inhibition, hits mostly inhibitors; actives 12% (n = 420,000); further: potency means the concentration at half of the fitted maximal effect; nearly all actives have a fitted effect of over 55% in size
#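 Cell growth measured by CellTiter-Glo luminescence after a minimum 48 h, 37 C compound exposure with 20 nM CPT in Tdp1-knockout DT40 cells stably expressing hTDP1, seeded 400/well; qHTS titration format.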
# IL-1B inflam inh – inhibitors of inflammasome signaling (IL-1 beta secretion); THP-1 LPS/ATP IL-1B secretion, AlphaLISA, 16 h; hits give low values; activity change, % at 57.5 µM; actives 4.7% (n = 360,000); in the data active means activity change below about -50%; inconclusive means mostly about -30% to -49%
#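 Secreted IL-1B measured by AlphaLISA bead assay after 16 h compound exposure of THP-1 cells; compounds (final up to 57.5 uM) added 1 h before LPS (250 ng/mL) and ATP (1.25 mM) stimulation; lower signal means less secretion.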
# TDP1 block – TDP1 (human) enzyme inhibition; Q9NUW8; recombinant TDP1, AlphaScreen DNA substrate cleavage; Potency, µM (highest dose often 130 µM), for the others: at the highest dose activity change, negative = inhibition, usual class: inhibitors; actives 0.28% (n = 350,000); further: potency means the concentration at half of the fitted maximal effect; nearly all actives have a fitted effect of over 40% in size
# Target sequence (Q9NUW8 whole entry, looked up): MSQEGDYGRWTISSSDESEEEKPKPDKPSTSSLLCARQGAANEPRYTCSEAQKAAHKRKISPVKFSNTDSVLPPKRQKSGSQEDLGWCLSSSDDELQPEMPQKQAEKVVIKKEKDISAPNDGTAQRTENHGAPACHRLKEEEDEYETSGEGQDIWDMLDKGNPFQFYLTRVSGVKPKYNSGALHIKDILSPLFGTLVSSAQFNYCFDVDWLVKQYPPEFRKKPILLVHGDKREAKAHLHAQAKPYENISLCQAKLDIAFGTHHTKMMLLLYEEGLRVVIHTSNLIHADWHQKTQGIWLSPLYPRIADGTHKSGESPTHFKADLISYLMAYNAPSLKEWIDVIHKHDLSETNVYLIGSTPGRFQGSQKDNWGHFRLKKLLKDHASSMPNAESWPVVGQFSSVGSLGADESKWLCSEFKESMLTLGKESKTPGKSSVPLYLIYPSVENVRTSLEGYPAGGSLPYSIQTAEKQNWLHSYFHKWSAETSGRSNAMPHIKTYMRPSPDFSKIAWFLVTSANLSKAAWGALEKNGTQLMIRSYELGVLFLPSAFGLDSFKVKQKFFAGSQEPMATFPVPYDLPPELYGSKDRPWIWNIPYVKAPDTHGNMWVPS
#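 E. coli-derived human Tdp1, 1 nM final. Cpd preinc 15 min RT; substrate 15 nM final, 5 min RT; AS bead mix 10 ug/ml final, 10 min RT. Signal loss = tyrosine-FITC cleavage. No-enzyme wells = max signal.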
# Giardia killer – Giardia lamblia killing. activity change, % at 7.66 µM, hits read low. actives 0.15% (n = 340,000). Giardia lamblia trophozoite viability; in the data active means activity change below about -80%; inconclusive means between about -30% and that limit;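 further: parasites exposed to compound for two days anaerobically before the ATP read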
#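 Luminescent ATP signal served as the viability read-out, measured 15-30 min after adding ATP detection reagent to trophozoites that had been incubated with compounds for 48 hrs at 37 deg C anaerobically at 100 cells/well.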
# * = called active by the depositor; ? = inconclusive; . = no result shown; [ ] = remark or other dose. The list is not random: actives were taken first. Their share in the collection is about 19%. Unless noted, the call rests on the fitted dose curve; in most records, active means well fitted curve in the direction sought with a large enough effect; inconclusive means small, poorly fitted or top-dose-only effect, or another doubt; inactive means no such curve, though single readings can be large; an effect the other way counts as inactive or inconclusive. On the % scale 0 is the no-effect control and ±100 the full control effect.
SMILES,DT40 TDP1 no CPT,ELG1 repair inh,TDP1 cell CPT,IL-1B inflam inh,TDP1 block,Giardia killer
O=C(Nc1nc(-c2ccc(F)cc2)cs1)c1cccc(N2C(=O)CCC2=O)c1,?,?,?,0,5%,-4
COc1ccccc1NC(=O)CSCc1cc(=O)c2cccc(Cl)c2[nH]1,-7%,.,-16%,.,3%,.
COc1ccccc1CNC(=O)c1cnc2sc(N3CCCCC3)nn2c1=O,23µM*,.,?,.,8%,.
Cc1csc(CNc2ncnc3ccc(-c4ccccc4Cl)cc23)c1,.,-8%,.,.,2%,14
CN(CCCC(=O)NCCc1ccccc1)S(=O)(=O)c1ccc([N+](=O)[O-])cc1,-18%,-14%,5%,16,4%,16
COc1cc(Nc2nn(-c3ccc(OC(F)(F)F)cc3)nc2C(C)=O)cc(OC)c1,-17%,.,-8%,.,-2%,.
Cc1ccc(NS(=O)(=O)c2cc(Br)cc3c2N(C(=O)C2CC2)CC3)cc1C,2.1µM*,.,2.6µM*,.,0%,.
O=C(NCC1CCCO1)c1ccc(Oc2ccc([N+](=O)[O-])cc2)cc1 (stereo unspecified),23µM*,0%,?,-10,-5%,-6
Cn1nccc1-c1coc2c(C(=O)NCC3CCOCC3)cccc12,23µM*,.,?,65,.,.
COCc1cc(CN2CCN(C)CC2)c(O)c2ncccc12,3.3µM*,-24%,4.1µM*,20,-3%,1
O=C(c1cccc(F)c1)N1CCC2(CC1)CN(c1cccc(-c3ccccc3)c1)C2,16µM*,.,?,.,.,.
FC(F)(F)c1cccc(NCc2n[nH]c(=S)n2C2CCCCC2)c1,13µM*,-11%,?,-14,1%,14
Cc1cccc(C(=O)NCC(=O)N2CC(=O)Nc3ccccc32)c1,8%,7%,-6%,0,4%,14
COc1ccc(Nc2c3c(nc4ccc(NC(=O)c5ccc(F)cc5)cc24)CCCC3)cc1OC,?,.,?,.,9%,.
COc1ccccc1NC(=O)Nc1nc(CC(=O)Nc2ccc(F)cc2)cs1,16µM*,?,?,-16,1%,7
Cc1ccsc1C(=O)OCC(=O)NC1CCCCC1,-5%,.,-6%,18,.,.
COCCn1c(-c2ccc(F)cc2)nc2cccnc21,19%,-22%,7%,4,.,-15
Cc1cccc(-n2c(C)cc(/C=N\NC(=O)c3ccco3)c2C)c1,?,?,?,-15,4%,-20
CCOc1ccc(NC(=O)c2ccc(NC(=O)Cc3n[nH]c(=O)c4ccccc34)cc2)cc1,0%,?,-13%,9,0%,4
S=C(NCCC1=CCCCC1)Nc1ccc(Cl)cc1,21µM*,?,23µM*,11,5%,-4
Cc1cccc(C(=O)OCC(=O)NCCCc2ccccc2)c1O,22%,-3%,6%,12,.,-1
O=C(C=Cc1ccccc1)Nc1ccccc1,-25%,.,-29%,-69*,.,-23
Cc1[nH]c2ccccc2c1/C=N/n1cnnc1,-19%,?,-5%,31,7%,-17
Cn1nnc2c(N3CCN(c4ccc(F)cc4)CC3)ncnc21,?,.,?,.,-5%,.
CCN1CSC(=S)N(Cc2ccc(OC)cc2)C1,4.6µM*,-19%,5.2µM*,25,6%,-10
SMILES,DT40 TDP1 no CPT,ELG1 repair inh,TDP1 cell CPT,IL-1B inflam inh,TDP1 block,Giardia killer
COc1cc(/C=N/NC(=O)CCC(=O)NCc2ccccc2)cc(OC)c1OC,-5%,-11%,-4%,19,5%,-3
CCOc1ccccc1N(CC)C(=O)c1nn(C)c2c1CSc1ccccc1-2,?,9.2µM*,26µM*,0,1%,6
Cc1cccc2c(N=Nc3ccccc3)c(O)[nH]c12,-2%,?,-3%,20,.,-1
CCNC(=O)O/N=C1\CCCCC1c1ccc([N+](=O)[O-])cc1[N+](=O)[O-] (stereo unspecified),-1%,-1%,-18%,29,.,-26
Cc1ccc(C(=O)C(C)OC(=O)CN2C(=O)NC3(CCCC3)C2=O)cc1C (stereo unspecified),-6%,?,-1%,6,5%,-13
CC(C)Cc1ccc(C(C)C(=O)OCC(=O)c2c[nH]c3ccccc23)cc1 (stereo unspecified),13µM*,?,10µM*,-24,3%,-3
COc1ccc(C=C2NC(=O)NC2=O)cc1O,-23%,.,1%,-15,.,.
Cc1cc(C)c(S(=O)(=O)Oc2ccccc2[N+](=O)[O-])c(C)c1,18µM*,.,21µM*,-4,.,-3
Cc1cc(C)c(S(=O)(=O)NCC2CCC(C(=O)NCc3ccccn3)CC2)c(C)c1 (stereo unspecified),12%,-9%,2%,0,0%,2
C=CCN1C(c2ccc(Br)cc2)=CS/C1=C(\C#N)c1nnc(N2CCOCC2)n1-c1ccccc1,-94%,.,?,-73*,.,9
CC(=O)c1cccc(N(C(=O)CNC(=O)c2ccco2)C(C(=O)NC2CCCC2)c2ccco2)c1 (stereo unspecified),-15%,-1%,-9%,13,11%,6
Cc1cn(C)c(CC(=O)N2CCN(c3cccc(Cl)c3)CC2)c1C(=O)O,-29%,.,?,.,0%,.
COC(=O)[C@]12CCCCC=C1N(Cc1ccc(Cl)cc1Cl)C(=O)[C@H](CC(=O)NCc1cccs1)C2,23µM*,.,?,0,.,.
CCNC(=S)NNC(=O)c1ccc(OC)cc1,-5%,-6%,-3%,29,-3%,4
Cc1ccc(N(C(=O)Cn2nnc(-c3ccccc3F)n2)C(C(=O)NC2CCCC2)c2ccncc2)cc1 (stereo unspecified),?,5%,?,-1,0%[0.0935 µM],-16
COc1ccc(C2=NN(C(=O)CCC(=O)O)C(c3ccccc3)C2)cc1 (stereo unspecified),15%,-4%,-4%,12,.,2
CC(C)(C)S(=O)N1Cc2cc(C(=O)NCC(F)(F)F)nc(-c3cccc(-c4cccc(F)c4)c3)c2[C@@H]1CCO (stereo partly specified),18µM*,.,18µM*,-2,.,.
COc1cc2c(C#N)c(N3CCOCC3)nc(N)c2c(N)n1,23µM*,0%,13µM*,-54*,-4%,-25
